# Test results as given in PubChem BioAssay AID2326 (National Center for Advancing Translational Sciences (NCATS), 2010).
# About 1,100 (0.41%) of roughly 270,000 compounds were called active. Another 3% or so got no clear call; they are omitted. This excerpt belongs to a sample that is enriched for actives. Unmarked numbers belong to inactive results. Calls follow the shape of the full dose curve.
# Assay: qHTS Assay for Inhibitors of Influenza NS1 Protein Function; also: actives are rising curves; nearly all actives have a fitted effect of over 50% in size
# Settings: series mostly up to 46.1 µM; activity, positive = more growth: at the top concentration
# Description: NIH Chemical Genomics Center [NCGC]
# NIH Molecular Libraries Probe Centers Network [MLPCN]
# Assay Submitter (PI): Daniel Engel
# Influenza is a world-wide public health problem and emerging forms of the virus have the potential to cause a pandemic of equal or greater magnitude to the outbreaks recorded in 1918, 1957 or 1968. Vaccine development is proceeding and there also exist two classes of anti-influenza compounds. However these therapeutic modalities are neither fully effective nor widely enough available to fulfill global needs. In addition their potential usefulness against newly emergent strains is not known. Efforts are needed to develop novel agents against influenza virus, including broad-spectrum agents. Identification of small molecules that inhibit NS1 function either directly or by interfering with specific cellular pathways may be a key to increasing our defense against the virus.
# We have miniaturized and optimized a cell based assay in which NS1 from influenza A is expressed in the budding yeast S. cerevisiae. NS1 is a multi-functional protein that counters the host innate immune response and facilitates viral versus cellular gene expression. Expression of NS1 causes a pronounced slow growth phenotype in yeast due to its intrinsic molecular activities. Small molecules that suppress the slow growth phenotype can be identified by a straightforward growth recovery assay using optical density (OD) as the measurement. The same yeast strain not expressing NS1 was used as positive control in the yeast growth recovery assay.
# The yeast S. cerevisiae control and NS1 expressing cells were kindly supplied by laboratory of Dr. Daniel Engel, University of Virginia. Yeast starter cultures were stored in single use aliquots at -80C.
# 1. Yeast culture medium per liter: 1.2 g Yeast Nitrogen Base (w/out amino acids and Ammonium Sulphate), 5.0g Ammonium Sulphate, 0.77g -URA DO (drop-out) Supplement, adjust pH to 6.0. Adjust to 2% glucose prior to inoculating with yeast.
# 2. Yeast assay medium: 1.2 g Yeast Nitrogen Base (w/out amino acids and Ammonium Sulphate), 5.0g Ammonium Sulphate, 0.77g -URA DO (drop-out) Supplement, adjust pH to 6.0. Adjust to 2% D-galactose prior to inoculating with yeast.
# 1. Inoculate 100 mls of yeast culture medium with 1 ml of frozen yeast aliquote. Incubate overnight at 30C, 250RPM.
# 2. Harvest overnight culture at 4000 RPM and wash pellet with 15 mls H2O 3x.
# 3. Re-suspend washed pellet in 10 mls of yeast assay medium.
# 4. Prepare a 1:100 dilution of re-suspended culture in yeast assay medium.
# 5. Dispense 3.5 ul per well of reagents in step 4 in columns 2-48 in a black clear bottom 1536 well plate.
# 6. Dispense 3.5 ul per well of yeast assay medium in column 1 only.
# 7. Transfer 23 nl of compound per well.
# 8. Dispense 3.5 ul per well of yeast assay medium in columns 1-48.
# 9. Read plate using Viewlux protocol for optical density 600 (OD600) using excitation filter 600nm.
# Potency is read from the fitted curve at half-maximal effect.
SMILES,"activity, positive = more growth [%]",Potency
Cc1nonc1C1CCCN1C(=O)c1cc(COc2cccc(C(F)(F)F)c2)on1 (configuration not stated),1.92,
O=C(CCS(=O)(=O)c1ccccc1)Nc1nc2c(s1)CCCC2,-11.9,
O=C(CC(n1cncn1)C(Cl)(Cl)Cl)c1ccc([N+](=O)[O-])cc1 (configuration not stated),-84.2,
O=C(N[C@@H](Cc1ccccc1)C(=O)OCc1ccccc1)c1nc[nH]c1C(=O)N[C@@H](Cc1ccccc1)C(=O)OCc1ccccc1,6.79,
Cn1c(CSCC(=O)Nc2ccccc2)nnc1SCc1ccccc1,-3.56,
Cc1ccc(S(=O)(=O)Nc2ccccc2CNc2c(C)n(C)n(-c3ccccc3)c2=O)cc1,-70,
O=C(Nc1ccc(C2CC2(Cl)Cl)cc1)c1cccc([N+](=O)[O-])c1 (configuration not stated),-29.5,
Cc1cc2cc(CNC(=O)c3ccc(S(=O)(=O)N4CCOCC4)cc3)ccc2[nH]1,-8.99,
COc1ccccc1NC(=O)CN1CCN(S(=O)(=O)c2ccc(Br)cc2)CC1,-5.14,
COc1ccc(C(=O)CC(=O)C(=O)Nc2cc([N+](=O)[O-])ccc2OC)cc1,8.6,
COCc1nc2ccccc2n1Cc1ccccc1Br,,2.82 µM (active)
S=C(Nc1cccc(Cl)c1)Nc1ccc2c(c1)OCCO2,-6.61,
Cc1ccc(-n2c(SCC(=O)N3CCC(C(=O)O)CC3)nc3ccccc3c2=O)cc1C,11.5,
Cc1cccc(N=C2NN=C(c3c[nH]c4ccccc34)CS2)c1,,14.1 µM (active)
COc1ccc(-n2nc(C(=O)NCC(=O)N3CCCCCC3)c3ccccc3c2=O)cc1Cl,20.2,
COC(=O)C1=C(C)NC(=O)NC1/C=C/c1ccccc1 (configuration not stated),-6.7,
COCn1c(COc2ccccc2)nc2ccccc21,-9.61,
Cc1cccc(-n2c(SCC(=O)Nc3cccc(S(=O)(=O)NC4=NCCCCC4)c3)nc3ccccc3c2=O)c1C,,22.4 µM (active)
O=C(CCCN1C(=O)/C(=C/c2cccs2)SC1=S)Nc1ccc(O)cc1,-5.71,
Cc1nnc(NC(=O)Cn2c(=O)sc3ccccc32)s1,0.343,
CN(C)c1ccc(/C=C/C(=O)c2ccc(C(C)(C)C)cc2)cc1[N+](=O)[O-],,12.6 µM (active)
Cc1cc(=O)[nH]c(SCc2cccc(F)c2)n1,-3.47,
CCc1ccc(C(=O)OCC(=O)Nc2cccc(S(=O)(=O)NC3=NCCCCC3)c2)cc1,-22,
O=C(Nc1ccccc1)c1ccc2c(c1)OCCCO2,-89.8,
Clc1ccccc1CSc1nnc(-c2ccco2)c(-c2ccco2)n1,10.7,
O=S1(=O)CCOC[C@H](CC2CCCCC2)N1Cc1ccc(F)cc1,-5.09,

SMILES,"activity, positive = more growth [%]",Potency
Cc1cc(C(=O)N/N=C/c2ccccc2[N+](=O)[O-])c(C)o1,-0.261,
O=c1c2ccccc2ncn1/N=C/c1ccccc1,-8.05,
Cc1cccc(Nc2nc(-c3ccccc3)cs2)n1,-2.79,
O=C(CSc1ccc(-c2ccccn2)nn1)Nc1ccccc1,-103,
Cn1c(CC(=O)Nc2ccccc2)nnc1SCC(=O)c1ccccc1,,11.2 µM (active)
Cc1ccccc1C(OCC(O)CN1CCCCC1CCO)c1ccccc1 (configuration not stated),,4.47 µM (active)
O=C(/C=C/c1ccc([N+](=O)[O-])o1)NNC(=O)c1ccc(F)cc1,-0.933,
O=C(Cc1ccc(Cl)cc1)NC(=S)Nc1ccccc1O,5.46,
COc1ccccc1NC(=O)C1CCN(C(=O)c2ccc(C(C)(C)C)cc2)CC1,3.23,
COc1ccc(C2CC(c3cccs3)=NN2C(=O)COC(=O)c2cc3ccccc3cc2O)cc1OC (configuration not stated),24.1,
Cc1cccc(C(=O)NC(=S)N(C)C2CCCCC2)c1,-54.8,
Cn1c(NC(=O)c2ccccc2)nc2ccccc21,-89.1,
CCOC(=O)C(Cc1ccc(N)cc1)N1C(=O)c2ccccc2C1=O (configuration not stated),11.2,
O=C(CSC1=Nc2ccccc2C2=NC(CC(=O)NCc3ccco3)C(=O)N12)NCc1ccco1 (configuration not stated),,7.94 µM (active)
Cc1nonc1NC(=O)c1oc2ccccc2c1C,-9.93,
CC(=O)N1c2ccc(S(=O)(=O)N3CCCC(C(=O)Nc4cccc(F)c4)C3)cc2CC1C (configuration not stated),9.5,
CC(=O)c1cccc(OCc2cc(C(=O)NC(C)Cc3cccnc3)no2)c1 (configuration not stated),1.99,
Cc1ccc(NS(=O)(=O)c2ccc(-c3coc(C)n3)cc2)c(C)c1,4.83,
COc1ccc(-c2nnc(SCC(=O)c3cccs3)o2)c(OC)c1,-11.8,
Cc1cc(C)c(S(=O)(=O)Nc2c(C)n(C)n(-c3ccccc3)c2=O)cc1[N+](=O)[O-],-4.82,
Cc1ccc(-c2ccc(=O)n(CC(=O)NCCCN3CCCCC3)n2)cc1,,3.55 µM (active)
CCCc1[nH]nc2c1C(C1CC=CCC1)C(C#N)=C(N)O2 (configuration not stated),6.91,
CCc1ccc(-c2nc(SCC(=O)NC3CCCC3)n[nH]2)cc1,0.78,
O=C(Cc1cccs1)NCc1cccc(C(F)(F)F)c1,2.72,
CCCCNC(=O)CCn1nc(-c2ccc(Cl)cc2)ccc1=O,-1.2,
CCS(=O)(=O)Nc1ccc(C(=O)NCCSc2ccccc2)cc1,5.43,
